According to PMC12136788:
Residue numbers refer to the chain shown, from its start. In all, about 24,000 sequences were measured (“enrichment r”: median about 0.99, highest 2% from about 3.7 on). The sample holds the highest values, similar sequences and a random draw of the others, so the mix is not that of the screen.

T1: UNK ZnF1-3 (human, UniProt Q9C0B0 31-174)
T1 sequence: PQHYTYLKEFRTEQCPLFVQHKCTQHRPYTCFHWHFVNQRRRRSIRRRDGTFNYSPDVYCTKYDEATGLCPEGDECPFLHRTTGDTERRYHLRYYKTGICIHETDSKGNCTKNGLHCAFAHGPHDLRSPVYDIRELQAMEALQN

B1: chr10:114798999:114799000:-_ENSMUSG00000069520_ENSMUST00000092170|mus_mus|motif|central (ssRNA)
RNA: GGGAGUUCUACAGUCCGACGAUCUCAUCUUUAUAUACCUUUUGCACGUAGUGUCGUCACUAUCUGUCAUGGAAAAUAGAGCGGCGAGCACAUCUUCCACCAACCGAACGACAAAAUAGAAUCGUAAAUCCAAAACGUCUAGUCCAACAGAGGAUUGAGCAUCA
B2: chr1:225977196:225977197:+_ENSG00000143742_ENST00000304786|hu_mus|FALSE|FALSE (ssRNA)
RNA: GGGAGUUCUACAGUCCGACGAUCAUUCCGUUUCCAAAAAUAAAGGUUUUCUAACUGGAAACCCCGACAUUCCUACUCUCUAAAGCAAACUUUAGGACGCAGGCUGGUCUCUCGGCUUUGACAGCUCCAUUACGUAAGUAUAUCCAACAGAGGAUUGAGCAUCA
B3: 29117783_29124966_335_CDS_ENSG00000163811_ENST00000407426|human|control|control (ssRNA)
RNA: GGGAGUUCUACAGUCCGACGAUCUUUUACUGUGCUGUAUAAUAAAAUGCUACCAACUGCUGUGCCAAGAGCCAAUAAGUCAGUCUGGUUACUCAUUCCUACAGCUUCUGAUUUCCUUUUUUUCCUCUGGGGACUUUCCUUGGCCAACAGAGGAUUGAGCAUCA
B4: chr7:141450121:141450122:+_ENSG00000106028_ENST00000265304|hu_mus|hu_hu_hu_mus_True|18_38 (ssRNA)
RNA: GGGAGUUCUACAGUCCGACGAUCUCAUCCGUUCUAUGCCUUUUCUUUUGUCUGGUCACUCAGAAAUAUAAUGUUAUCAGCUAUGAUUGUUGUUGCUUGUCGCCUCACAUUGUUUUUAUCCAUGUAUUCGCCAUAGUCCACUUUCAACAGAGGAUUGAGCAUCA
B5: chr4:115894766:115894767:+_ENSMUSG00000028698_ENSMUST00000030464|mus_hu|mus_mus_mus_hu_True|18_98 (ssRNA)
RNA: GGGAGUUCUACAGUCCGACGAUCUUCCACACGGAAAGUACUUGGGGGUUUUCCAACGGCCAGUACCAGUCCGGCCAAACUACCCGAACAGGGUCCUCCCCCUCUCUCCUACAGAACUAAAGCACCCGCCCCCGAACUUUCAAGCAACAGAGGAUUGAGCAUCA
B6: chr7:140404665:140404666:+_ENSG00000090266_ENST00000247866|hu_hu|hu_hu_hu_mus_False|1_108 (ssRNA)
RNA: GGGAGUUCUACAGUCCGACGAUCUGCGUACAGAGUGCCAGAGAGUUUACAGUGUCAGUCCUCGUCAUCAGGAGGGAUUCCCAGUUCUUCAUCUGUCCACUGUGAAGGAUCUGGAUAUGAAAAGUGACCCAGCACAGCUUCUGACAACAGAGGAUUGAGCAUCA
B7: chr1:39494447:39494448:+_ENSG00000168653_ENST00000372967|hu_mus|hu_hu_hu_mus_False|78_108 (ssRNA)
RNA: GGGAGUUCUACAGUCCGACGAUCGCAUCGACCAGCCUUCUUAUAGGGCUGUUCUGCACUCUGGAUUAUAAAGUGCCGGUCCAGGCUGAUGCCCAGCUUUUUCUGUAUGUCAAGGAAAGGCAUGGCUCUGCAGUGCCCUUGUCACAACAGAGGAUUGAGCAUCA
B8: 114145877_114145997_1367_3pUTR_ENSMUSG00000033545_ENSMUST00000095176|mouse|control|control (ssRNA)
RNA: GGGAGUUCUACAGUCCGACGAUCUUUGCAGUGGACAAUGUCUGUUCCACAGGCCACUACUUAGUGAUUCUUCCCUUUCAGAACCGAGUCUCUGAGAGGUGAGGGAGGUGAGGCUGCUGUAGAGCCUGGCUGGGGGCGCCUCUGCAACAGAGGAUUGAGCAUCA
B9: chr7:130337358:130337359:+_ENSMUSG00000052707_ENSMUST00000094053|mus_mus|FALSE|FALSE (ssRNA)
RNA: GGGAGUUCUACAGUCCGACGAUCACAAGAUUUUUUGACCGGGGAACUGGUUUCCUGAGAACCAUGCUCUUUGAUUUAGGACAGGAAUAGAAAACAGAAGAACAUGGCCAACUGCUGCUCUUUUCCCAGAGAUAGAAGCGUCUUCAACAGAGGAUUGAGCAUCA
B10: chr2:165877891:165877892:+_ENSMUSG00000027678_ENSMUST00000088095|mus_mus|motif|central (ssRNA)
RNA: GGGAGUUCUACAGUCCGACGAUCGAACCUCUGGAUACAUCUUCGGAUUAUGUCUUCAAAGCCAGGCCUCAUGGAAGAUCGGAGUGAGUUUGUAUCUAUAUUGACAACCUUUCCGGAAAGGUCAUGUCUGGUAAUAAAGCUCUCCAACAGAGGAUUGAGCAUCA
B11: chr13:100193591:100193592:-_ENSMUSG00000052727_ENSMUST00000064762|mus_mus|motif|central (ssRNA)
RNA: GGGAGUUCUACAGUCCGACGAUCUUAAACCCUCAGAGUAAAAGAGCAGUGCGAAACAUACGCUUUACAGACGAAAAUAAACGGAAAUGUAAAUUUUGAAAUAAAUAACUAACAUAGAAAAUAAAAUGAGGUCAUUGUUCACUACAACAGAGGAUUGAGCAUCA
B12: chr19:7500544:7500545:-_ENSMUSG00000024758_ENSMUST00000025667|mus_mus|FALSE|FALSE (ssRNA)
RNA: GGGAGUUCUACAGUCCGACGAUCACAGACACGUACACAAUUUCAUUAGUAAUUUUUUCAUCUCUACGAGUCUUUGUUUAAAAAAACAAAACCGAAAAAACCCUCUCAUGUAACACAGAAACCUUUCCAAUUAUUUUAACACAGCAACAGAGGAUUGAGCAUCA
B13: chr13:100193591:100193592:-_ENSMUSG00000052727_ENSMUST00000064762|mus_mus|FALSE|FALSE (ssRNA)
RNA: B11 RNA with G82U, G83A
B14: chr3:32586495:32586496:-_ENSG00000144635_ENST00000273130|hu_hu|FALSE|FALSE (ssRNA)
RNA: GGGAGUUCUACAGUCCGACGAUCUUUCUGUAAAGAAUCCAAAGCAGUCCAAGGCUUUGACAUGUCAACAACCAGCAUAACUAGAGUAUCCUUCAGAGAUACGGCAUCCAGUGAAAAUUUAAGGAGGCCUUUGUGAUAUAGGUCCAACAGAGGAUUGAGCAUCA

molecular target: T1, UNK ZnF1-3; experiment: nsRBNS (natural sequence RNA bind-n-seq); RBNS binding buffer (assumed for nsRBNS): 25 mM Tris pH 7.5, 150 mM KCl, 3 mM MgCl2, 0.01% Triton X-100, 500 ug/ml BSA, 20 U/ml SUPERase-In, 4 C; UNK is unkempt and MSI1 is Musashi-1; names of the RNAs are library labels; protein concentration not given here; high values mean tight binding

**Q.** How did the binding signal turn out when B1 was run?
**A.** 0.824 enrichment R

**Q.** With B2 as the binder, how does the binding signal read?
**A.** 0.892 enrichment R

**Q.** For B3, which binding signal is on record?
**A.** 0.828 enrichment R

**Q.** B4 was tested. Which binding signal did it give?
**A.** 0.364 enrichment R

**Q.** Which binding signal does the source give for B5 here?
**A.** 1.44 enrichment R

**Q.** With B6 as the binder, how does the binding signal read?
**A.** 1.16 enrichment R

**Q.** B7 was tested. Which binding signal did it give?
**A.** 1 enrichment R

**Q.** For B8, which binding signal is on record?
**A.** 0.695 enrichment R

**Q.** B9 was tested. Which binding signal did it give?
**A.** 0.987 enrichment R

**Q.** How did the binding signal turn out when B10 was run?
**A.** 0.788 enrichment R

**Q.** For B11, which binding signal is on record?
**A.** 4.73 enrichment R

**Q.** B12 was tested. Which binding signal did it give?
**A.** 1.21 enrichment R

**Q.** B13 was tested. Which binding signal did it give?
**A.** 5.86 enrichment R

**Q.** B14 was tested. Which binding signal did it give?
**A.** 1.74 enrichment R
